The nature of experiment [1]: Cell Viability - LYMP2-023 (AID 975).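 Note: cellular ATP measured by luciferase luminescence as viability proxy; series mostly up to about 92 µM; plate controls were DMSO only for no effect and 92 µM tetraoctylammonium bromide control for full effect; nearly all actives have a fitted effect of over 55% in size.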 A digest of the protocol: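 Concentration-dependent drop in intracellular ATP measures acute cytotoxicity in a human lymphoblastoid line treated for 24 hours in complete culture medium. AC50 values are taken from Hill-equation fits of qHTS data.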
Experiment [2] is described as follows: Cell Viability - LYMP2-025 (AID 976).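 Note: series mostly up to about 92 µM; plate controls were DMSO only for no effect and tetraoctylammonium bromide control for full effect.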 A digest of the protocol: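 In qHTS format, LYMP2-025 lymphoblastoid cells in complete culture medium received compound for 24 hr; ATP-based CellTiter-Glo signal gave viability, with AC50 derived by Hill equation.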
The nature of experiment [3]: Cell Viability - LYMP2-002 (AID 977).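 Note: series mostly up to about 92 µM; compound exposure lasted 24 h at 37 °C; plate controls were DMSO only for no effect and 92 µM tetraoctylammonium bromide for full effect.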 A digest of the protocol:
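Human lymphoblastoid LYMP2-002 cells, 2500 per well, exposed to compounds for 24 h at 37 C in complete medium; viability read as intracellular ATP by CellTiter-Glo luminescence, AC50 from Hill fits.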

Experiment [4] is described as follows: Cell Viability - LYMP2-006 (AID 978). Note: series mostly up to about 92 µM; % is set by controls: 0 for no effect and ±100 for the full control effect; nearly all actives have a fitted effect of over 60% in size. A digest of the protocol: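 qHTS, 1536-well; 2500 cells/well, 5 hr 37 C; cpd 24 hr 37 C; CellTiter-Glo 30 min RT; luminescence. Tetraoctylammonium bromide pos. ctrl. AC50 via Hill eqn.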
A short description of experiment [5]: Cell Viability - LYMP2-007 (AID 979).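 Note: cells exposed to compound for 24 h before reading; 0% = DMSO only and the negative end = 92 µM tetraoctylammonium bromide; nearly all actives have a fitted effect of over 60% in size.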 A digest of the protocol:
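Acute toxicity is scored as a concentration-dependent fall in intracellular ATP in human lymphoblastoid cells treated 24 hr at 37 C, measured by luciferase luminescence; Hill-equation modelling yields AC50.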

Experiment [6] is described as follows: Cell Viability - LYMP2-008 (AID 980). Note: % is set by controls: 0 for no effect and ±100 for the full control effect; nearly all actives have a fitted effect of over 60% in size. A digest of the protocol: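 Acute cytotoxicity is scored as concentration-dependent loss of cellular ATP in a human lymphoblastoid line after 24 hr treatment at 37 C. ATP is quantified by luciferase luminescence.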
A short description of experiment [7]: Cell Viability - LYMP2-010 (AID 981). Note: % is set by controls: 0 for no effect and ±100 for the full control effect; nearly all actives have a fitted effect of over 55% in size. A digest of the protocol:
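Acute toxicity is scored as a concentration-dependent loss of cellular ATP in human lymphoblastoid cells after 24 hr compound exposure in complete medium. Tetraoctylammonium bromide is the positive control.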

Experiment [8] can be described thus: Cell Viability - LYMP2-012 (AID 982).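 Note: cellular ATP by luciferase luminescence where a drop means cytotoxicity; cells exposed to compound for one day before reading; 0% = DMSO only and full loss = 92 µM tetraoctylammonium bromide; nearly all actives have a fitted effect of over 55% in size.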 The text has this: NIH Chemical Genomics Center [NCGC]
NIH Molecular Libraries Screening Centers Network [MLSCN]
National Institutes of Environmental Health Sciences [NIEHS]
National Toxicology Program [NTP]
We have developed a 1536-well cell-based assay for quantitative high throughput screening (qHTS) against a number of cell lines to determine in vitro cytotoxicity of small molecules. This particular assay uses a human lymphoblastoid cell line (LYMP2-012) purchased from Coriell Institute for Medical Research.
NCGC Assay Protocol Summary:
The CellTiter-Glo luminescent cell viability assay (Promega) is a homogeneous method to measure the number of viable cells in culture. The end point readout of this assay is based on quantitation of intracellular ATP, an indicator of metabolic activity, using the luciferase reaction. […]
Using the CellTiter-Glo luminescent cell viability assay, the amount of cellular ATP was measured in the lymphoblastoid cell line with complete culture medium following compound treatment for 24 hours. […] Library compounds were measured for their ability to cause acute toxicity in the cell line, as reflected by a decrease in intracellular ATP levels, in a concentration-dependent manner. […] AC50 values were determined from concentration-response data modeled with the standard Hill equation. […]
8. Detection; Luminescence; Viewlux plate reader […]

Experiment [9] can be described thus: Cell Viability - LYMP2-014 (AID 983).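 Note: series mostly up to about 92 µM; plate controls were DMSO only for no effect and 92 µM tetraoctylammonium bromide for full effect; nearly all actives have a fitted effect of over 50% in size.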 A digest of the protocol: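 Decrease in intracellular ATP after 24 hr treatment at 37 C, measured by luciferase luminescence, indicated cytotoxicity. Concentration-response data were fitted with the standard Hill equation to give AC50.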
Experiment [10] is described as follows: Cell Viability - LYMP2-016 (AID 984). Note: % is set by controls: 0 for no effect and ±100 for the full control effect; nearly all actives have a fitted effect of over 55% in size. A digest of the protocol: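 qHTS, 1536-well: 2500 LYMP2-016 cells/well, 5 hr 37 C, compound added, 24 hr 37 C, CellTiter-Glo 30 min RT, luminescence. Tetraoctylammonium bromide positive control. AC50 via Hill fit.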
The nature of experiment [11]: Cell Viability - LYMP2-018 (AID 985).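 Note: compound exposure lasted 24 hr at 37 °C; plate controls were DMSO only for no effect and tetraoctylammonium bromide at 92 µM for full effect; nearly all actives have a fitted effect of over 50% in size.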 A digest of the protocol:
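Acute cytotoxicity is scored as a concentration-dependent drop in intracellular ATP after 24 hr exposure of the lymphoblastoid line in complete culture medium, measured by luciferase luminescence. Potency is expressed as AC50 from Hill modelling.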

Experiment [12] can be described thus: Cell Viability - LYMP2-020 (AID 986). A digest of the protocol:
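Acute cytotoxicity in a human lymphoblastoid line is scored as a concentration-dependent fall in cellular ATP after 24 hr at 37 C in complete medium. The positive control is tetraoctylammonium bromide, and potency is given as Hill-fit AC50.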

Experiment [13] is described as follows: Cell Viability - LYMP2-022 (AID 987). A digest of the protocol: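 Acute toxicity in a human lymphoblastoid line is scored as decreased intracellular ATP after 24 hr compound treatment at 37 C. ATP is measured by CellTiter-Glo luminescence; curves are fitted with the Hill equation to give AC50.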
The nature of experiment [14]: Cell Viability - LYMP2-024 (AID 988).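 Note: plate controls were DMSO only for no effect and 92 µM tetraoctylammonium bromide for full effect; nearly all actives have a fitted effect of over 60% in size.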 A digest of the protocol: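 Acute toxicity is measured as concentration-dependent loss of intracellular ATP in a human lymphoblastoid line treated 24 hours at 37 C. Luciferase luminescence quantifies ATP; AC50 values come from standard Hill-equation modelling.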
Experiment [15] can be described thus: Cell Viability - LYMP2-026 (AID 989). Note: % is set by controls: 0 for no effect and ±100 for the full control effect; nearly all actives have a fitted effect of over 50% in size. A digest of the protocol:
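Concentration-dependent loss of intracellular ATP in human lymphoblastoid cells after 24 hr at 37 C, quantified by luciferase luminescence. AC50 derived from standard Hill equation.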

Experiment [16] in a line: Cell Viability - LYMP1-002 - Assay at 24 hr (AID 993). Note: % is set by controls: 0 for no effect and ±100 for the full control effect. A digest of the protocol:
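qHTS, LYMP1-002 lymphoblastoid, 24 h cpd, 37 C, CellTiter-Glo ATP luminescence; AC50 via Hill eq.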

A short description of experiment [17]: Cell Viability - LYMP1-002 - Assay at 40 hr (AID 994). A digest of the protocol:
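Viability in the human lymphoblastoid line was measured as intracellular ATP via CellTiter-Glo after 40 hr compound exposure. Tetraoctylammonium bromide served as positive control.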

The nature of experiment [18]: qHTS assay for small molecule antagonists of peroxisome proliferator-activated receptor delta signaling (AID 588535; active = well fitted inhibition curve with a large enough effect in the signal ratio, with a control signal flat, not every such curve was filed as active; the % refers to the signal ratio;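 for max response: cells co-treated with a PPAR-delta agonist as stimulator during compound exposure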). The following applies: HEK293T PPARd-UAS-bla, beta-lactamase FRET ratio, 18 h; 460 nm channel. A digest of the protocol:
(§1)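 Cells were seeded at 4000 per well in assay medium containing 2% charcoal/dextran FBS and held 5 hrs at 37 C. Compounds were then added for 18 hrs. CCF4 substrate was applied for 2 hrs at room temperature before fluorescence reading.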

The target in experiment [19] is Peroxisome proliferator-activated receptor delta (Homo sapiens) (UniProt Q03181). The experiment is described as above. A digest of the protocol: as §1
Sequence of Peroxisome proliferator-activated receptor delta (Homo sapiens) (Q03181 whole entry, looked up): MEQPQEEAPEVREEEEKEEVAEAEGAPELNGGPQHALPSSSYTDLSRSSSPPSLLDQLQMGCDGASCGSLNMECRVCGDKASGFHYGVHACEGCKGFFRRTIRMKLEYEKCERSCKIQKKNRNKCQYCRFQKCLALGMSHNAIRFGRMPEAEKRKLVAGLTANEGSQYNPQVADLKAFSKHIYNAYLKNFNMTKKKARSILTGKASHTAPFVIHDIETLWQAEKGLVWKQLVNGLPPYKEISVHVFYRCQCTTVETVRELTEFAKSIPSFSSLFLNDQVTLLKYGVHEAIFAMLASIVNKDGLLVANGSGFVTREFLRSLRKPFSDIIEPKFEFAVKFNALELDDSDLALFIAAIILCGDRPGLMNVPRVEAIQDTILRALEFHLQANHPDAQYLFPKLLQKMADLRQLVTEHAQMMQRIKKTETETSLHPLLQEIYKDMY
Experiment [20] concerns the target Vitamin D3 receptor (Homo sapiens) (UniProt P11473). The experiment is described as follows: qHTS assay for small molecule antagonists of vitamin D receptor signaling (AID 588541; calls by dose curve;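 note: receptor activated by calcitriol during compound treatment; series mostly up to about 77 µM; % is set by controls: 0 for no effect and ±100 for the full control effect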). A digest of the protocol:
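VDR-UAS-bla HEK293T cells in 2% charcoal-stripped FBS were stimulated with 1-alpha,25-dihydroxyvitamin D3 (3 nM final) plus compound for 16 h at 37 C. The beta-lactamase CCF4 readout was normalized to 50 nM agonist and DMSO, and Hill fits gave IC50.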
Background: In qHTS, concentration-response curves come from the screen itself.

Experiment [21] shares this target. The experiment is described as follows: qHTS assay for small molecule agonists of vitamin D receptor signaling (AID 588543; calls by dose curve;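 note: 0% = DMSO basal and 100% = reference agonist control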). A digest of the protocol: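 β-lactamase reporter, VDR-UAS-bla HEK293T, agonist mode. Cells plated 5 h at 37 °C, compound titration 16 h at 37 °C, CCF4 dye 2 h RT, ratio 460/530 nm. Hill fit → EC50, efficacy vs 50 nM 1α,25-(OH)2D3.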

Structures are written as SMILES. Results filed as inconclusive are left out. Activity calls are given as the source filed them. Unless noted, calls come from the whole dose curve; as a rule, active = well fitted cell-killing curve with a large enough effect; inconclusive = small, poorly fitted or top-dose-only effect; inactive = flat fitted curve, though single readings scatter.

Sequence of Vitamin D3 receptor (Homo sapiens) (P11473 whole entry, looked up): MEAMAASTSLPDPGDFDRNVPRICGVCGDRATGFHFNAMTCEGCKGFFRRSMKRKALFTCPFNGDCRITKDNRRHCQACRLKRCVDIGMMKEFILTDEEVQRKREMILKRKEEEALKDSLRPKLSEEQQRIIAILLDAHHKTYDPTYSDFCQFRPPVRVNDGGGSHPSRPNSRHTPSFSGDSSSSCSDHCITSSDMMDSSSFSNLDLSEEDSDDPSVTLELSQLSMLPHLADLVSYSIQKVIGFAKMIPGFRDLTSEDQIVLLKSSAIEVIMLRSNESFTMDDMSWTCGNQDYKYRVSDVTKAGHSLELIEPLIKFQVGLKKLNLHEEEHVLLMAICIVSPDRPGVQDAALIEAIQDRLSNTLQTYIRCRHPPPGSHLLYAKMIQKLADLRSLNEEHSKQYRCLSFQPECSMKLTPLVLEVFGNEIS

Regarding `CO[C@H]1/C=C/O[C@@]2(C)Oc3c(C)c(O)c4c(O)c(c(/C=N/N5CCN(C)CC5)c(O)c4c3C2=O)NC(=O)/C(C)=C\C=C\[C@H](C)[C@H](O)[C@@H](C)[C@@H](O)[C@@H](C)[C@H](OC(C)=O)[C@@H]1C`, the call in [1], in experiment [2], in experiment [3], in [4], in experiment [5] and in [6] was inactive. Further, the compound was called inactive in experiment [7], in [8], in experiment [9], in experiment [10], in experiment [11] and in experiment [12]. In addition, the result in experiment [13], in experiment [14], in [15], in experiment [16], in [17] and in [19] was inactive. The result in experiment [20] and in [21] was inactive. For the same compound, the max response in experiment [18] is 91.2%.

For the origin of these results see PubChem BioAssay (NCATS).
